Source: PubChem BioAssay
Calls of active or inactive are those of the source.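 The calls were made as follows: active = viability at or below 10% of carrier control in both of two separate runs; inconclusive = viability at or below 10% in only one of the two runs; inactive = the rest.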

Experiment: SK-BR-3 cell growth inhibitors, pilot screen, 24 h, human (AID 572);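 also: compound exposure lasted between 18 and 24 h rather than exactly 24 h; 100% = carrier-treated control wells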
Conditions: SK-BR-3 viability, CellTiter-Glo luminescence, at 10 µM, stronger effect = lower value
For `Cc1nnc2n(-c3ccc(Cl)cc3)c(=O)c3c4c(sc3n12)CN(C)CC4`, the viability was 84% (inactive). For `O=c1oc2c3c4c(cc2s1)CCCN4CCC3`, the viability was 89% (inactive). With `Cc1cc(C)n2nc(SCc3nc4ccccc4[nH]3)nc2n1` the viability was 87.5% (inactive). With `Cc1cc(C)cc(N(CC(=O)Nc2cccc(C)n2)S(=O)(=O)c2c(C)noc2C)c1` the viability was 88.5% (inactive). For `COc1cccc(C2C3=C(N=C4SCC(=O)N42)c2ccccc2CC3)c1OC` (stereo not given), the viability was 103% (inactive). With `O=C(Cn1nc(Cc2ccncc2)c2ccccc2c1=O)N1CCN(C(=O)c2ccco2)CC1` the viability was 98.5% (inactive). With `O=C(Nc1c(C(=O)NCc2ccco2)cnn1-c1ccccc1)c1ccc(F)cc1` the viability was 95.5% (inactive). For `Cc1nc2ccc(S(=O)(=O)NC(C(=O)Nc3nccs3)C(C)C)cc2s1` (stereo not given), the viability was 87% (inactive). In the case of `Cn1nnnc1SCC(=O)N1CCN(c2ccccc2)CC1`, the viability is reported as 94.5% (inactive). For `COc1cc2c(cc1OC)-c1nnc(C)n1C1(CCCC1)C2`, the viability was 87% (inactive). For `CS(=O)(=O)N(Cc1ccco1)CC(O)Cn1c2ccccc2c2ccccc21` (stereo not given), the viability was 93.5% (inactive). In the case of `COc1cccc(C2=NOC(C(=O)N3CCc4ccccc4C3)C2)c1` (stereo not given), the viability is reported as 87% (inactive). With `O=C(CC1Oc2ccccc2NC1=O)NCCCN1CCOCC1` (stereo not given) the viability was 106% (inactive). For `CCOC(=O)N1CCN(C(=O)c2ccc(CS(=O)(=O)c3c(Cl)cccc3Cl)o2)CC1`, the viability was 114% (inactive). With `CCn1cc(SCC(=O)Nc2cc(C)on2)c2ccccc21` the viability was 110% (inactive). In the case of `COc1ccccc1N1CCN(C(=O)N2CCOCC2)CC1`, the viability is reported as 107% (inactive). For `O=C(CSc1nnc2ccccn12)c1ccccc1`, the viability was 99% (inactive). In the case of `CCOc1ccc(N(CC(=O)OC)S(=O)(=O)c2ccc(OC)c(OC)c2)cc1`, the viability is reported as 108% (inactive). For `CCCCSc1nc(CCC)cc(=O)[nH]1`, the viability was 86.5% (inactive). In the case of `O=C(CN1CCN(Cc2ccccc2F)C1=O)NCc1cccnc1`, the viability is reported as 94.5% (inactive). With `COc1ccc(OC)c(C(=O)c2ccc(C(=O)O)cc2)c1` the viability was 120% (inactive). With `Cc1ccc(C)n1-n1c(C)nc2sc(-c3ccccc3)cc2c1=O` the viability was 89% (inactive). With `CCn1c(C(=O)N2CCC(C(=O)N3CCN(c4ccccn4)CC3)CC2)cc2sccc21` the viability was 95% (inactive). For `C=CCSc1nc(N)c2c(C)c(C)sc2n1`, the viability was 98.5% (inactive). In the case of `COc1ccc(OCCSc2nc3ccccc3n2CC(=O)O)cc1`, the viability is reported as 92.5% (inactive). With `Cc1nnc(SCC(=O)NCc2ccccc2)s1` the viability was 97.5% (inactive). In the case of `Clc1ccc(SCCCCn2ccnc2)cc1`, the viability is reported as 90.5% (inactive). For `CC1(C)Oc2ccc3ccc(=O)oc3c2C(N2CCCCC2)C1O` (stereo not given), the viability was 103% (inactive). With `CSCCC(N=CC1=C(O)CC(C)(C)CC1=O)C(=O)O` (stereo not given) the viability was 100% (inactive). For `COc1ccc(C)cc1NC(=O)C1CCN(S(=O)(=O)c2cccc3cccnc23)CC1`, the viability was 80.5% (inactive). In the case of `CCOc1ccc(-c2nnc(SCC(=O)N3CCN(c4ccccc4)CC3)o2)cc1`, the viability is reported as 103% (inactive). In the case of `CCCOc1ccc2ccccc2c1/C=N/n1cnnc1`, the viability is reported as 93% (inactive). In the case of `O=C(Cn1cc2c(n1)CCCCC2)N1CCc2ccccc21`, the viability is reported as 85.5% (inactive). For `CCn1cc(C(=O)N2CCOCC2)c(=O)c2cc(S(=O)(=O)N(C)C3CCCCC3)ccc21`, the viability was 84% (inactive). For `COCCn1c(SCC(=O)Nc2ccc3c(c2)OCCO3)nc2c(c1=O)SC(C)C2` (stereo not given), the viability was 95% (inactive). For `CC(C)CCN(C)C1CCN(S(=O)(=O)c2ccc(F)cc2)CC1`, the viability was 87% (inactive). For `COc1ccccc1-n1c(=O)[nH]c2c(C(N)=O)nc(-c3cccnc3)nc21`, the viability was 82.5% (inactive). With `Cn1c(/C=N/n2cnnc2)nc2ccccc21` the viability was 100% (inactive). In the case of `CN1CCN(CCCNC(=O)Cn2ncc3c4ccccc4n(C)c3c2=O)CC1`, the viability is reported as 84% (inactive). For `CCOc1ccc(N(CC(=O)NCc2ccco2)S(=O)(=O)c2ccc(OC)c(OC)c2)cc1`, the viability was 79% (inactive).
